Measurements reported in ChEMBL document CHEMBL3988442, “University of Dundee, Small-Polar-MMV Screening Library” (2021).

Biological target: AMP-activated protein kinase, AMPK (Homo sapiens) (UniProt P54646+O43741+P54619+Q9UGJ0+Q9Y478+Q13131+Q9UGI9)
Assay: AMP-dependent Kinase enzyme assay. An in vitro enzyme assay that detects ADP turnover that is directly proportional to AMPK activity. This uses naive AMPK that is activated during the assay with MK-8722
Type: functional
Parameters: scale not given: direction of the effect not stated beside the values
Conditions: 30 µM

Row | Compound | Percent Effect [%]
1 | CC(CN1CCOC1=O)NC(=O)c1cccc(C#N)c1 (stereo not given) | 11.8
2 | Clc1ccc(N2CCC(OCC3CCCCO3)CC2)nc1 (stereo not given) | 3.4
3 | CN(C)c1ncccc1NC(=O)COCC1CC1 | 2.89
4 | Fc1ccc(C2(c3noc(CCN4CCCCO4)n3)CCOC2)cc1 (stereo not given) | 5.16
5 | NC(=O)CC1CCCN(c2cncc(OCc3ccccc3)n2)C1 (stereo not given) | 20.7
6 | CNc1nc(C(=O)NCC2CCOc3ccccc3C2)cs1 (stereo not given) | 1.74
7 | Cc1nc(N(C)C)cc(C2(C)CCCNC2)n1 (stereo not given) | 10.2
8 | CC(C)OCCN1CCC(Nc2nccnc2C#N)CC1 | -5.15
9 | O=C1NCCCCC1NC(=O)N1CCc2ccccc21 (stereo not given) | -3.02
10 | c1cc(N2CCC(CN3CCOCC3)CC2)c2sccc2n1 | 2.28
11 | CCN(C)S(=O)(=O)N[C@H]1CN(c2ccc(F)cn2)C[C@@H]1C(C)C | -6.05
12 | Nc1nc(CC(=O)N2CCCC(CCc3cccc(F)c3)C2)cc(=O)[nH]1 (stereo not given) | -9.77
13 | Cc1nn2cccnc2c1C(=O)NCc1ccccc1OC1CCC1 | 6.53
14 | NC(=O)NC(CC(=O)N1CCc2sccc2C1)c1cccc(Br)c1 (stereo not given) | 13.9
15 | Cc1ncsc1C(=O)OCCN1CCCCCC1=O | 5.73
16 | CCc1ccc(CN2CCOC(Cc3cccc(F)c3)C2)nc1 (stereo not given) | 5.27
17 | CC(C)Cn1ccnc1CNC(=O)N1CCCC1CN1CCOCC1 (stereo not given) | -4.29
18 | COC(CNC(=O)c1ccc(NC(C)=O)cc1)c1cccc(Cl)c1 (stereo not given) | 1.2
19 | Cc1nc(-n2nc(-c3cccs3)cc2N)[nH]c(=O)c1C | -14.4
20 | CC(c1nc(-c2cccnc2)no1)N(C)CCCOc1ccccc1 (stereo not given) | -4.41
